Reference: PubChem BioAssay AID624351 (Southern Research Specialized Biocontainment Screening …, 2012)
Among all 2,400 compounds or so, about 1,400 (58%) were called active. The set was probably picked from earlier hits. Some of the results follow. Values without a mark were called inactive.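 Rule for the calls: active = inhibition of 30% or more at any tested dose; inconclusive = primary hits over the limit that were never retested; inactive = the rest.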

Test: ADP Hunter readout inhibition without MgcRacGAP – biochemical, coupled enzyme counter-screen, artefact control for MgcRacGAP inhibitor project, dose response (AID 624351);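 note: signal is the ADP detection kit reading of free GDP without any GAP enzyme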;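 for inhibition: 0% = median positive control wells and 100% = median negative control wells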
Settings: fluorescence, no MgcRacGAP; series mostly up to 80 µM; inhibition: at the top concentration
In the case of `Cc1ccc(C)c(OCCCCN2CCCCC2)c1`, the “inhibition” value is reported as 3.5%. With `COc1cc(C=NNC(=O)c2ccccc2-n2cccc2)ccc1O` the IC50 was 36.4 µM (active). For `COc1cc(/C=N/NC(=O)c2ccc(N3CCCC3=O)cc2)ccc1O`, the IC50 was 31.5 µM (active). For `CC1C(=O)NN=C1C(=O)N/N=C\c1ccc(O)cc1O` (centres undefined), the IC50 was 37.7 µM (active). In the case of `COc1cc(/C=N/NC(=O)CCN2CCCCC2)ccc1O`, the IC50 is reported as 34.3 µM (active). In the case of `Clc1cc(Br)ccc1OCCOCCN1CCCC1`, the “inhibition” value is reported as 11.4%. In the case of `COc1ccc2c(c1)Sc1ccccc1N2`, the IC50 is reported as 34.1 µM (active). With `COc1cccc(/C=N/n2c(-c3n[nH]c4c3CCC4)n[nH]c2=S)c1O` the IC50 was 54.6 µM (active). For `CC(C(=O)NCC(=O)Nc1ccc(F)c(F)c1F)N1CCN(c2ccc(O)cc2)CC1` (centres undefined), the IC50 was 54.3 µM (active). With `Cc1cc(=O)[nH]c(N/N=C/c2ccc(O)c(O)c2)n1` the IC50 was 20.9 µM (active). For `O=[N+]([O-])c1ccc(Sc2cccc3cccnc23)c([N+](=O)[O-])c1`, the “inhibition” value was 5.21%. In the case of `COC(=O)c1cc(NCc2c(F)cccc2Cl)ccc1N1CCOCC1`, the “inhibition” value is reported as 19.7%. With `COc1cc(CN2CCN(c3ccccc3F)CC2)cc(OC)c1O` the “inhibition” value was 18.1%. In the case of `COc1cc(/C=N/NC(=O)CNC(=O)c2cccs2)ccc1O`, the IC50 is reported as 38.4 µM (active). In the case of `COc1ccc(NC2CCCN(C(=O)CSc3ccccc3)C2)cc1OC` (centres undefined), the IC50 is reported as 68.5 µM (active). For `Cn1c(=O)c2c([nH]c(=S)n2CCCc2ccccc2)n(C)c1=O`, the IC50 was 11.4 µM (active). With `C#CCOc1ccccc1CNC1CCN(Cc2ccccc2)CC1` the “inhibition” value was 24.9%. For `O=C(O)c1ccc2nc(-c3ccco3)c(-c3ccco3)nc2c1`, the “inhibition” value was -6%. In the case of `Nc1ccccc1SSc1ccccc1N`, the “inhibition” value is reported as -6.81%. In the case of `Nc1ccc(Nc2ccccc2)c(Cl)c1`, the IC50 is reported as 15.9 µM (active). For `CCCCn1c(C)cc2cc(O)ccc21`, the IC50 was 30.4 µM (active). For `C#CCOCCOCCOCCNc1nc(N2CCN(C(=O)C([C@@H](C)O)n3cc([C@@H](N)CCCCN)nn3)CC2)nc(N2CCN(C(=O)[C@H](CCCCN)n3cc(CN)nn3)CC2)n1` (some centres undefined), the “inhibition” value was 5.73%. With `O=C1NC(=S)NC1=Cc1ccco1` the “inhibition” value was -13.6%. For `CCOc1cc(/C=C2\SC(=O)N=C2N)ccc1O`, the IC50 was 14.3 µM (active). With `COc1ccc(CN2CCC(N(CCc3ccccc3)Cc3ccccc3)CC2)c(OC)c1` the “inhibition” value was 18.9%. For `COc1cc(C2C(=O)c3ccccc3C2=O)ccc1O`, the IC50 was 20.4 µM (active). With `O=C(O)c1ccc(S(=O)(=O)c2ccc3c(c2)C(=O)N(NC(=O)c2cccnc2)C3=O)cc1` the “inhibition” value was 2.35%. In the case of `COc1ccc(NC(=O)c2ccc(NC(=O)CN3CCN(c4ccc(O)cc4)CC3)cc2)cc1`, the IC50 is reported as 76.7 µM (active). For `Oc1ccc(-c2csc(Nc3ccccn3)n2)cc1`, the IC50 was 79.7 µM (active). For `Cc1cccc(NC2=C(C#N)C(=O)NC3(CCCC3)S2)c1`, the “inhibition” value was 0.64%. In the case of `O=C(O)c1ccc2c(c1)[C@@H]1C=CC[C@@H]1[C@H](c1ccccn1)N2`, the “inhibition” value is reported as 0.72%. With `CN(C)c1ccc(C=Cc2cnccn2)cc1` the IC50 was 53 µM (active). For `Cc1[nH]c2ccccc2c1/C=N/Nc1nncn1N`, the IC50 was 62.6 µM (active). For `Cc1cc(C)nc(SCC(=O)c2ccc(O)c(O)c2)n1`, the IC50 was 38 µM (active). For `CCN(CC)CCOC(=O)c1ccc(N/C=C(/C#N)c2nc(-c3ccc(OC)c(OC)c3)cs2)cc1`, the “inhibition” value was 5.84%. In the case of `COc1cc(/C=N/NC(=S)NC2CC3CCC2C3)ccc1O` (centres undefined), the IC50 is reported as 55.3 µM (active). In the case of `CN(C)S(=O)(=O)c1cccc(NC(=O)CNCC2CCCCC2)c1`, the “inhibition” value is reported as 15%. With `COc1ccc(NCc2cc3cc(OC)ccc3[nH]c2=O)cc1` the “inhibition” value was 22.5%. With `NS(=O)(=O)c1ccc(Nc2nc(-c3ccc(O)cc3)cs2)cc1` the IC50 was 20.9 µM (active). For `C(=N\N1CCOCC1)/c1nc(-c2ccccc2)n2ccccc12`, the IC50 was 25.7 µM (active). In the case of `CN(c1ccc(O)cc1)c1nc(-c2ccccc2)cs1`, the IC50 is reported as 53.7 µM (active). With `COc1ccc(NCc2nnc(SCC(=O)Nc3ccccc3OC)o2)cc1` the “inhibition” value was 24.1%. In the case of `Cc1ccccc1CN(C)CCc1ccccn1`, the “inhibition” value is reported as 17.5%. With `CCOc1cc(/C=N/NC(=O)CCc2n[nH]c(=O)[nH]c2=O)ccc1O` the IC50 was 55.6 µM (active). With `CN=c1scc(-c2ccc(F)cc2)n1/N=C/c1ccc(O)c(O)c1` the IC50 was 38.6 µM (active). In the case of `COc1cc(C2NC(=O)C(C#N)=C(S)N2c2ccccc2)ccc1OC(C)C` (centres undefined), the “inhibition” value is reported as 4.22%. With `N#CC(C#N)=C1C=CC=CN1/C(=C\c1ccco1)C(=O)c1ccc(Br)cc1` the “inhibition” value was -0.12%. For `COc1cc(CN2CCN(Cc3ccc(C(F)(F)F)cc3)CC2)cc(OC)c1OC`, the “inhibition” value was 10.7%. With `CCN(CC)c1ccc(C(=C2C=CC(=[N+](CC)CC)C=C2)c2ccc(N(CC)CC)cc2)cc1` the IC50 was 45.3 µM (active). For `CN1CCN(/N=C/c2nc(-c3ccc(Cl)cc3)n3ccccc23)CC1`, the IC50 was 41.9 µM (active). For `CCc1nnc(N/N=C/c2cc(Br)c(O)cc2O)n1N`, the IC50 was 72.7 µM (active). With `O=C(Cc1ccc(Cl)cc1)N/N=C/c1ccc(O)c(O)c1` the IC50 was 19.4 µM (active). For `CCc1ccc(OCCOCCN2CCN(C)CC2)cc1`, the “inhibition” value was 19.5%. For `CCCc1cc(=S)n2c([nH]c3ccccc32)c1C#N`, the IC50 was 57.3 µM (active). For `COc1cc(/C=N/NC(=O)CCNC(=O)c2ccccc2Cl)ccc1O`, the IC50 was 32.2 µM (active). With `COC(=O)CC1SC(=O)NC1=Nc1ccc(O)cc1` (centres undefined) the IC50 was 60.2 µM (active). With `COc1cccc(CN2CCN(Cc3cccc(Oc4ccccc4)c3)CC2)c1OC` the “inhibition” value was 6.39%. With `CN1CCC(N(C)CC(=O)Nc2ccc3c(c2)OC(F)(F)O3)CC1` the “inhibition” value was 24.9%. In the case of `CCOC(=O)c1c(C)n(-c2ccc(C)cc2)c2ccc(OCC(O)CNCC3CCCO3)cc12` (centres undefined), the “inhibition” value is reported as 20.3%. With `CC1(C)CC(=O)C(C=Nc2ccc(N)cc2)=C(O)C1` the IC50 was 82.4 µM (active). For `O=C1NN(c2ccccc2)C(=O)C1=Cc1ccccc1O`, the “inhibition” value was 1.15%. With `COc1cc(/C=N/n2c(-c3cc(C)[nH]n3)n[nH]c2=S)cc(OC)c1OC` the IC50 was 61 µM (active). For `COc1cc(Sc2ccc(C)cc2)c(OC)cc1N`, the IC50 was 22.5 µM (active). With `Cc1c(N=Nc2ccc(O)cc2)c(=O)n(-c2ccccc2)n1C` the IC50 was 19.5 µM (active). With `O=C(CC(c1ccccc1)c1ccccc1)Nc1ccc(O)cc1` the IC50 was 56.5 µM (active). For `Fc1ccc(CNc2ccc(N3CCN(Cc4ccccc4)CC3)cc2)cc1`, the IC50 was 12.3 µM (active). With `O=C1CCC(C2CCc3cc(O)ccc3C2)C1` (centres undefined) the IC50 was 77.7 µM (active). With `O=C(Nc1ccc(O)cc1)c1ccc2c(c1)C(=O)N(Cc1ccccc1)C2=O` the “inhibition” value was 22.7%. In the case of `COc1cc(OC)c(C(=O)Nc2ccc(N(C)C)cc2)cc1OC`, the IC50 is reported as 27.2 µM (active). In the case of `COc1ccccc1Nc1ccc2c(O)cc(S(=O)(=O)O)cc2c1`, the “inhibition” value is reported as 10.1%. With `Cc1cccc(N2C(S)=C(C#N)C(=O)NC2c2ccco2)c1` (centres undefined) the “inhibition” value was 6.59%. For `N#Cc1ccccc1S(=O)(=O)N1CCN(C(=O)Cc2coc3cc(O)ccc23)CC1`, the IC50 was 33.6 µM (active). In the case of `Nc1cc([N+](=O)[O-])ccc1Nc1ccc(O)cc1`, the IC50 is reported as 36.7 µM (active). In the case of `O=c1c(O)c(-c2ccc(O)c(O)c2)oc2cc(O)ccc12`, the IC50 is reported as 52.8 µM (active). For `C/C=C(\C)CN1CCN(c2ccc(C)cc2)CC1`, the “inhibition” value was 14.8%. With `CCOc1cc(-c2nc3ccccc3s2)ccc1O` the IC50 was 48.6 µM (active). With `Oc1ccc(/C=N/Nc2ncnc3nc[nH]c23)cc1` the IC50 was 13.2 µM (active). In the case of `COc1cc2[nH]c(=S)nc(Nc3ccc(NC(C)=O)cc3)c2cc1OC`, the “inhibition” value is reported as 4.2%. With `O=C(O)C1CSC(c2ccco2)N1` (centres undefined) the “inhibition” value was -6.99%. For `COc1ccc(-n2sc3ccccc3c2=O)cc1`, the “inhibition” value was 10.5%. With `Oc1ccc(Cl)cc1N=Cc1sc2ccccc2c1Cl` the IC50 was 21.4 µM (active). For `C=C1c2cccc(O)c2C(=O)C2C(=O)[C@]3(O)C(=O)C(C(N)=O)C(=O)[C@@H](N(C)C)[C@@H]3[C@@H](O)[C@H]12` (some centres undefined), the “inhibition” value was -8.67%. With `N#C/C(=C/c1ccc2c(c1)OCO2)C(=O)Nc1ccc(O)cc1` the IC50 was 62.6 µM (active). For `Cc1cc(Cl)cc(C)c1OCCOCCNCc1ccccc1`, the “inhibition” value was 16.7%. With `COCCNCCOCCOc1ccc(Cl)c(C)c1` the “inhibition” value was 15%. For `Cc1ccc(N2C(S)=C(C#N)C(=O)NC23CCCCC3)cc1`, the “inhibition” value was 4.43%. For `Cn1ccc(=Nc2ccc(NC(=O)c3ccc(N=c4ccn(C)c5ccc([N+](=O)[O-])cc45)cc3)cc2)cc1`, the “inhibition” value was 6.89%. With `CC1CCCC(N2CCN(C(=O)c3ccc([N+](=O)[O-])cc3)CC2)C1` (centres undefined) the “inhibition” value was -14.3%. With `N#C/C(=C\c1cccnc1)C(=O)Nc1cccc2ccccc12` the “inhibition” value was 2.82%. With `Cc1ccccc1SCC(=O)OCC(=O)Nc1ccc(N(C)C)cc1` the IC50 was 81.6 µM (active). With `COc1cc(/C=N/N=C2/NC(=O)C(c3ccccc3)S2)ccc1O` (centres undefined) the IC50 was 41.6 µM (active). For `COc1cc(/C=N/N=C2/SCC(=O)N2c2ccc(O)cc2)ccc1O`, the IC50 was 48.1 µM (active). With `O=[N+]([O-])/C=C/c1cc2ccccc2[nH]1` the “inhibition” value was 0.62%. With `O=c1c(-c2cccc(Cl)c2)c[nH]n1-c1ccccc1` the IC50 was 52.1 µM (active). For `O=C(N/N=C/c1ccc(N2CCOCC2)s1)c1ccc(O)cc1`, the IC50 was 25.2 µM (active). With `COc1cc(/C=C2\C(=O)N(C)C(=S)N2C)ccc1O` the IC50 was 30.2 µM (active). In the case of `O=C(CNCc1ccco1)Nc1cccc(S(=O)(=O)N2CCCCC2)c1`, the “inhibition” value is reported as 15.6%. Compound `CCCCN(CC)CCNC(=O)c1cc2c(-c3ccc(Cl)cc3)nn(C)c2s1` has an inhibition of 22.5% [at 40 µM]. In the case of `CC(=O)C1=C(S(=O)(=O)c2ccc(C)cc2)CS(=O)(=O)C1`, the “inhibition” value is reported as 6.22%. In the case of `O=C(Nc1ccc(O)cc1)c1cc2n(n1)C(C(F)(F)F)CC(c1ccco1)N2` (centres undefined), the IC50 is reported as 28.7 µM (active). For `O=C1C=CC(=Nc2ccc3c(c2)Cc2ccccc2-3)O1`, the “inhibition” value was 25.6%. With `C=CCc1ccc(OCCOCCNCCCC)c(OC)c1` the “inhibition” value was 16.3%. With `CC(C)N1CCN(C(=O)c2cccc(Cl)c2)CC1` the “inhibition” value was 15.6%. In the case of `O=C(Sc1n[nH]c(=O)[nH]c1=O)c1ccccc1`, the “inhibition” value is reported as -1.01%. In the case of `O=[N+]([O-])c1cc([N+](=O)[O-])c2nonc2c1Nc1ccc(O)cc1`, the IC50 is reported as 44.7 µM (active). For `O=C(N/N=C/c1sc2ccccc2c1O)c1cccc2ccccc12`, the IC50 was 60.6 µM (active). For `O=C1C(SCCO)=C(SCCO)C(=O)c2ccccc21`, the “inhibition” value was -5.33%. In the case of `Cc1nc2ccccc2nc1N/N=C/c1ccc(O)cc1`, the IC50 is reported as 30.5 µM (active). With `COc1cc(/C=C2\SC(N)=NC2=O)cc(Cl)c1O` the IC50 was 45.7 µM (active).
